This test can be described thus: mitochondrial membrane potential change in A549 cells, profiling panel, cell-based, JC-1 fluorescence, basal, 24 h, 100 nL (AID 1138).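 Also: A549 lung adenocarcinoma cells under basal conditions with no added stimulus; test concentration not given here.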 The note with it: higher = more signal.
The compound `COC(=O)[C@@H]1N=C(c2ccc(OCCCO)cc2)O[C@@H]1C` had a z-score of 0.669.

`C=C[C@H]1C(C(=O)OCC)=CC[C@@H](c2ccccc2)N1S(=O)(=O)c1ccc(C)cc1` yielded a z-score of 3.33.

`CC(c1ccccc1)C(O)C1C=CC2C(=O)N(C)C(=O)C2N1Nc1ccccc1` (stereo not given) registered a z-score of -0.0184.

The compound `NC(=O)NCC#Cc1ccc2c(c1)[C@]1(C(=O)N2)[C@H](c2ccccc2OCCO)N2[C@H](c3ccccc3)[C@H](c3ccccc3)OC(=O)[C@H]2[C@@H]1C(=O)NC[C@H](O)c1ccccc1` registered a z-score of -0.203.

The compound `CCCCC[C@H]1OC[C@@]23C=C(Br)[C@@H](CC12)[C@@]1(CO1)C3=O` (stereo not given in full) gave a z-score of 0.617.

`CCC#CCN(Cc1ccccc1Br)[C@H](/C=C/C1CC1)[C@@H](O)Cc1ccccc1` yielded a z-score of -0.368.

On to `COC(=O)C(CC#Cc1ccc2c(c1)[C@]1(C(=O)N2)[C@H](c2ccc(O)cc2)N2[C@H](c3ccccc3)[C@H](c3ccccc3)OC(=O)[C@H]2[C@@H]1C(=O)NC[C@H](O)c1ccccc1)C(=O)OC`, for which the z-score was -0.97.

Consider `CCCCC(O)C1C=CC2C(=O)N(C)C(=O)C2N1N(c1ccccc1)c1ccccc1` (stereo not given), for which the z-score is 0.804.

Compound `O=C1[C@H]2C=C(I)[C@H](C[C@@H]2OCCOCCO)[C@@]12CO2` displayed a z-score of -0.43.

Turning to `C=CC[C@]1(C(=O)N2CCCCC2)N=C(c2ccc(OCCCO)cc2)O[C@H]1c1ccccc1CN=[N+]=[N-]`, the z-score was determined as 1.29.

With `COC(=O)[C@@]1(Cc2ccc(OC)cc2)[C@H]2c3cc(C(=O)N4CCCC4)n(CCO)c3C[C@H]2CN1C(=O)c1ccccc1`, the z-score was -0.117.

Take `C=CC[C@]1(C(=O)N2CCOCC2)COC(c2ccc(OCCCO)cc2)=N1`: the z-score is -0.772.

Regarding `CN(C)C(=O)[C@]1(CCC(=O)OC(C)(C)C)N=C(c2ccc(OCCCO)cc2)O[C@@H]1c1ccccc1CN=[N+]=[N-]`, the z-score stood at 1.03.

In the case of `CO[C@H]1O[C@H](CO)[C@@H](OC(=O)Nc2ccc3c(c2)OCO3)[C@H](OC(=O)Nc2ccc3c(c2)OCO3)[C@@H]1OC(=O)Nc1ccc2c(c1)OCO2`, the z-score was 0.0347.

For `C=C[C@@H](OC)[C@H](OC(=O)Nc1ccc(OC)cc1)c1ccc(O)c(F)c1`, the z-score is -0.116.

For the compound `COC(=O)c1c(CC[C@@H](CO)NC(=O)N[C@@H](C)Cn2cc(-c3ccccn3)nn2)oc(C(C)=O)c1C(=O)OC`, the z-score was -0.467.

As to `CCCC[C@@H](O)C1=C(COC)C[C@H]2C(=O)N(Cc3ccccc3)C(=O)[C@H]2[C@H]1CO`, the z-score was 0.699.

Take `CCCN1C(=O)[C@]2(Cc3ccccc31)N=C(c1ccc(OCCCO)cc1)O[C@@H]2c1ccccc1`: the z-score is -0.23.

Regarding `CCOC(=O)C[C@H]1[C@H](OC(=O)c2ccc(C(=O)c3ccccc3)cc2)[C@@H](NC(=O)C2CCCCC2)c2cc(OCCCO)ccc2N1C(=O)c1ccc2ccccc2n1`, the z-score was found to be 0.956.

For `COc1cccc(C)c1NC(=O)O[C@H]1[C@H](OC(=O)Nc2ccc3c(c2)OCO3)[C@@H](OC(=O)Nc2ccc3c(c2)OCO3)[C@@H](OC)O[C@@H]1CO`, the z-score was -0.588.

In the case of `CC(C)(C)OC(=O)COc1cccc(C(=O)CCN2CCOCC2)c1`, the z-score stood at 0.583.

With `CC(C)NC(=O)[C@@]1(C)c2ccccc2C(=O)N(Cc2ccc(OC(F)(F)F)cc2)[C@H]1c1ccc(CO)cc1`, the z-score was -0.19.

Regarding `COc1cc2c(cc1O)C(c1cccs1)N(Cc1cc3c(cc1Br)OCO3)CC2` (stereo not given), the z-score was -1.56.

`CCCCNC(=O)c1ccc(C#CC(C)(C)C)c(OC(C)=O)c1` displayed a z-score of -0.895.

With `CCCC1(C(=O)OC)C=C2C(=C(C)C(=O)C2C)CN1` (stereo not given), the z-score came to 0.511.

In the case of `O=C(C1N=C(c2ccc(OCCCO)cc2)N(c2ccccc2)O1)N1CCCCC1` (stereo not given), the z-score was 0.924.

As to `CCCCN1CC=CC23O[C@@H]4/C=C\CCC(C)OC(=O)C4[C@H]2C(=O)N(CCCO)[C@@H]3C1=O` (stereo not given in full), the z-score was -0.573.

The compound `Cc1ccc(S[C@]2(C(=O)NCC(F)(F)F)CC(=O)N(Cc3cc(C(F)(F)F)cc(C(F)(F)F)c3)[C@@H]2c2ccc(CO)cc2)cc1` came in with a z-score of 0.0304.

For the compound `COC(=O)[C@@]1(Cc2ccc(F)cc2)[C@H]2c3cc(C(=O)N(C)C)n(CCc4ccc(OC)c(Br)c4)c3C[C@H]2CN1C(=O)c1ccccc1`, the z-score was -0.638.

`O=C(NCCN1CCOCC1)[C@@H]1c2ccccc2C(=O)N(Cc2ccccc2Cl)[C@H]1c1ccc(CO)cc1` showed a z-score of 1.79.

As to `CCCCCN1CC=CC23O[C@@H]4/C=C\CCCOC(=O)C4[C@H]2C(=O)N(C(C)CO)[C@@H]3C1=O` (stereo not given in full), the z-score came out at 0.17.

`COc1ccc(CCNC(=O)[C@@H]2c3ccccc3C(=O)N(C3CCCCC3)[C@H]2c2ccc(CO)cc2)cc1` displayed a z-score of -0.263.

Take `C=CCNC(=O)[C@H]1[C@@H]2C(=O)O[C@@H](c3ccccc3)[C@@H](c3ccccc3)N2[C@@H](c2ccccc2OCCO)[C@]12C(=O)N(C(=O)OCCOC)c1ccc(C#CC3(O)CCCCCC3)cc12`: the z-score is -0.634.

`C#Cc1cc2ccccc2oc1=O` came in with a z-score of -1.14.

Regarding `CCCC=C(CCC)[C@@H](NS(=O)(=O)CC12CCC(CC1=O)C2(C)C)c1ccc(C(=O)OC)cc1` (stereo not given in full), the z-score was 0.237.
